# The antibiotic and cytotoxicity screens of Wong et al. (2023)
# The whole screen tested about 39,000 compounds, of which about 3,300 (8.5%) were called active. The full list was thinned out, with actives kept by preference.
# Tested on: HepG2
# Experiment: cytotoxicity call (relative viability < 0.9)
# Settings: 10 µM
row,Compound,cytotoxicity call
1,C[C@H](CO)N1C[C@H](C)[C@H](CN(C)Cc2ccc(-c3ccccc3)cc2)Oc2ccc(NC(=O)CCCCCC(=O)Nc3ccccc3N)cc2CC1=O,active
2,COc1ccc(NC(=O)Nc2ccc3c(c2)C(=O)N([C@H](C)CO)C[C@H](C)[C@H](CN(C)S(=O)(=O)c2ccc(C)cc2)OCCCC[C@H](C)O3)cc1,inactive
3,C=CCOC(=O)[C@H]1[C@@H]2C(=O)O[C@@H](c3ccccc3)[C@@H](c3ccccc3)N2[C@@H](c2ccc(OCCOC(=O)[C@H]3C[C@H]4C(=O)N5CCC[C@H]5C(=O)N4[C@H]3c3ccc(O)cc3)cc2)[C@]12C(=O)Nc1ccc(I)cc12,inactive
4,CC(=O)N1C(=O)N(C(C)=O)[C@@H](O)[C@H]1O,inactive
5,COc1ccccc1S(=O)(=O)N(C)C[C@H]1Oc2cc(C#CCC(C)C)ccc2S(=O)(=O)N([C@H](C)CO)C[C@@H]1C,inactive
6,C[C@H](CO)N1C[C@H](C)[C@H](CN(C)Cc2ccccc2)Oc2c(NS(=O)(=O)c3cn(C)cn3)cccc2C1=O,inactive
7,COc1ccc(S(=O)(=O)N(C)C[C@@H]2OCCCC[C@H](C)Oc3ccc(NC(=O)C4CCCCC4)cc3C(=O)N([C@H](C)CO)C[C@H]2C)cc1,inactive
8,C[C@H](CO)N1C[C@H](C)[C@H](CN(C)C(=O)Nc2ccc3c(c2)OCO3)Oc2c(NC(=O)Nc3ccc(C(F)(F)F)cc3)cccc2C1=O,active
9,C[C@H](CO)N1C[C@H](C)[C@H](CN(C)Cc2ccc(C(=O)Nc3ccccc3N)cc2)OCc2cnnn2CCCC1=O,inactive
10,C[C@@H]1CN([C@@H](C)CO)C(=O)c2cc(NC(=O)Nc3ccc(C(F)(F)F)cc3)ccc2O[C@H]1CN(C)Cc1ccc(-c2ccccc2)cc1,active
11,NC(=O)N[C@@H]1CC(=O)N(c2ccccc2)C1,inactive
12,C[C@@H]1CN([C@H](C)CO)C(=O)c2cc(NC(=O)NC3CCCCC3)ccc2O[C@H]1CN(C)Cc1ccc(Cl)c(Cl)c1,inactive
13,CC(C)NC(=O)N(C)C[C@H]1OCCCC[C@@H](C)Oc2ccc(NC(=O)Nc3cccc4ccccc34)cc2C(=O)N([C@H](C)CO)C[C@@H]1C,inactive
14,CC(=O)N(C)C[C@H]1Oc2ncc(C#C[C@H](C)O)cc2C(=O)N([C@@H](C)CO)C[C@H]1C,inactive
15,COc1ccc(CN(C)C[C@@H]2Oc3ccc(NC(=O)Cn4cnnn4)cc3CC(=O)N([C@H](C)CO)C[C@@H]2C)cc1,inactive
16,CC(C)NC(=O)Nc1ccc2c(c1)C(=O)N([C@@H](C)CO)C[C@H](C)[C@@H](CN(C)Cc1ccc(C(F)(F)F)cc1)OCCCC[C@H](C)O2,active
17,C[C@H](CO)N1C[C@H](C)[C@@H](CN(C)S(=O)(=O)c2ccccc2)Oc2ncc(-c3cccc(C(=O)N(C)C)c3)cc2C1=O,inactive
18,Nc1nc(=O)c2ncn([C@@H]3O[C@H](CO)[C@@H](O)[C@H]3O)c2[nH]1,inactive
19,C[C@@H]1CCCCO[C@H](CN(C)C(=O)Nc2ccccc2)[C@H](C)CN([C@@H](C)CO)C(=O)c2cc(NS(=O)(=O)c3ccc(F)cc3)ccc2O1,inactive
20,CCCC[P+](CCCC)(CCCC)Cc1ccc(NC(=O)[C@H](Cc2ccc3ccccc3c2)N/C(=N/C2CCCCC2)NC2CCCCC2)cc1,inactive
21,C[C@@H]1CN([C@@H](C)CO)S(=O)(=O)c2ccc(C#Cc3cccc(F)c3)cc2O[C@@H]1CN(C)S(=O)(=O)c1ccccc1F,inactive
22,CC(=O)C=C(O)CCC(=O)O,inactive

row,Compound,cytotoxicity call
1,CCc1oc2ccccc2c1C(=O)c1cc(Br)c(O)c(Br)c1,active
2,Cn1cc(C[C@@H](N)C(=O)O)c2ccccc21,inactive
3,CCCC#Cc1ccc2c(c1)O[C@@H](CN(C)S(=O)(=O)c1cccc(F)c1)[C@H](C)CN([C@@H](C)CO)S2(=O)=O,inactive
4,COc1ccc(S(=O)(=O)Nc2cccc3c2O[C@@H](CN(C)Cc2ccc(-c4ccccc4)cc2)[C@@H](C)CN([C@@H](C)CO)C3=O)cc1,inactive
5,Cn1cc(CO)cn1,inactive
6,C#CC1(O)CCC2C3CCC4=CCCCC4C3C(=C)CC21CC (stereo not given),inactive
7,CCCCc1ccc(CC(=O)O)cc1,active
8,C[C@H]1CN([C@@H](C)CO)C(=O)CCCn2nncc2CO[C@H]1CN(C)C(=O)Nc1ccc(C(F)(F)F)cc1,inactive
9,O=C(OC1Cc2c(O)cc(O)cc2OC1c1ccc(O)c(O)c1)c1cc(O)c(O)c(O)c1 (stereo not given),inactive
10,C[C@H](CO)N1C[C@H](C)[C@@H](CN(C)C(=O)Nc2ccc(F)cc2)OCCCC[C@H](C)Oc2ccc(NC(=O)NC3CCCCC3)cc2C1=O,inactive
11,Cn1c(=O)c2[nH]cnc2n(C)c1=O.NCCN,inactive
12,C[C@@H]1CN([C@@H](C)CO)C(=O)c2cc(NC(=O)NC3CCCCC3)ccc2O[C@@H](C)CCCCO[C@@H]1CN(C)Cc1ccncc1,inactive
13,C=CCC[C@H](Cc1ccc(F)cc1)C(=O)OC[C@H](Cc1c[nH]c2ccccc12)NC(=O)[C@@H](CC=C)CC(=O)N[C@@H](CO)Cc1ccccc1,active
14,C[C@@H]1CCCCO[C@H](CN(C)S(=O)(=O)c2ccc(Cl)cc2)[C@@H](C)CN([C@H](C)CO)C(=O)c2cc(NC(=O)Nc3cccc4ccccc34)ccc2O1,inactive
15,CO[C@H]1C[C@@H](C[C@@H](C)[C@H]2CC(=O)[C@@H](C)/C=C(\C)[C@@H](O)[C@@H](OC)C(=O)[C@@H](C)C[C@@H](C)/C=C/C=C/C=C(\C)[C@H](OC)C[C@H]3CC[C@@H](C)[C@@](O)(O3)C(=O)C(=O)N3CCCC[C@@H]3C(=O)O2)CC[C@@H]1OC(=O)C(C)(CO)CO,inactive
16,COc1ccccc1NC(=O)N(C)C[C@@H]1Oc2ncc(Br)cc2C(=O)N([C@H](C)CO)C[C@H]1C,inactive
17,O=C(C[C@@H]1CC[C@H]2[C@@H](COC[C@@H](O)CN2S(=O)(=O)c2ccc(Cl)cc2)O1)N[C@H]1CCN(Cc2ccccc2)C1,inactive
18,CC(C)NC(=O)Nc1ccc2c(c1)CC(=O)N([C@@H](C)CO)C[C@@H](C)[C@H](CN(C)Cc1ccc(-c3ccccc3)cc1)O2,inactive
19,O=S(=O)(NCCN(C/C=C/c1ccc(F)cc1)C/C=C/c1ccc(F)cc1)c1cccc2cnccc12,inactive
20,C[C@H](CO)N1C[C@H](C)[C@H](CN(C)Cc2ccc(-c3ccccc3)cc2)Oc2ccc(NS(=O)(=O)c3ccc(F)cc3)cc2C1=O,inactive
21,C[C@@H]1CCCCO[C@@H](CN(C)C(=O)Nc2cccc3ccccc23)[C@H](C)CN([C@H](C)CO)C(=O)c2cc(NC(=O)NC3CCCCC3)ccc2O1,inactive
22,C[C@@H]1CCCCO[C@@H](CN(C)Cc2ccc(Cl)c(Cl)c2)[C@@H](C)CN([C@@H](C)CO)C(=O)c2cc(NC(=O)Nc3ccc4c(c3)OCO4)ccc2O1,active

row,Compound,cytotoxicity call
1,C[C@@H]1CN([C@H](C)CO)C(=O)CCCn2cc(nn2)CO[C@@H]1CN(C)C(=O)Nc1ccc2c(c1)OCCO2,inactive
2,C[C@@H]1CN([C@H](C)CO)C(=O)c2cc(NC(=O)Nc3ccc(F)cc3)ccc2O[C@@H](C)CCCCO[C@@H]1CN(C)S(=O)(=O)c1ccc(F)cc1,inactive
3,C[C@H](CO)N1C[C@H](C)[C@@H](CN(C)S(=O)(=O)c2cn(C)cn2)Oc2ccc(NS(=O)(=O)c3ccc(F)cc3)cc2C1=O,inactive
4,COc1cc(CC=Cc2ccccc2)c(OC)cc1O,inactive
5,COc1cccc(S(=O)(=O)Nc2ccc3c(c2)OC[C@H](C)N(C(=O)Cc2cccnc2)C[C@H](C)[C@@H](OC)CN(C)C3=O)c1,inactive
6,O=C(N[C@@H]1CC[C@H](CCNS(=O)(=O)c2ccc(F)cc2)O[C@@H]1CO)C1CC1,inactive
7,CCOC(=O)c1c(C)c(Cl)c(O)c(Cl)c1O,inactive
8,C[C@@H]1CN([C@@H](C)CO)C(=O)Cc2cc(NC(=O)Cn3cnnn3)ccc2O[C@@H]1CN(C)S(=O)(=O)c1cn(C)cn1,inactive
9,COc1ccc([Si](C)(C)[C@H]2[C@H](CCO)O[C@@]3(C(=O)N(Cc4ccccc4)c4ccc(N5C(=O)c6cccc7cccc5c67)cc43)[C@@H]2C)cc1,active
10,CC(C)N1C[C@H](C)[C@@H](CN(C)Cc2ccccc2Cl)Oc2c(NC(=O)c3ccncc3)cccc2C1=O,inactive
11,C/N=C1\S[C@@H](CC(=O)NC(C)C)C(=O)N1C,inactive
12,COCC(=O)N(C)C[C@@H]1Oc2cc(C#Cc3ccccc3)ccc2S(=O)(=O)N([C@@H](C)CO)C[C@H]1C,inactive
13,CC(C)Sc1n[nH]c(=O)[nH]c1=O,inactive
14,C[C@@H]1CCCCO[C@H](CN(C)Cc2ccc(C(F)(F)F)cc2)[C@H](C)CN([C@H](C)CO)C(=O)c2cc(NC(=O)Nc3ccc4c(c3)OCO4)ccc2O1,active
15,C[C@@H]1CN([C@H](C)CO)C(=O)c2cccc(NS(C)(=O)=O)c2O[C@H]1CN(C)Cc1ccc(C(=O)Nc2ccccc2N)cc1,inactive
16,C[C@@H]1CN([C@H](C)CO)C(=O)c2cc(NC(=O)C3CCCCC3)ccc2O[C@@H](C)CCCCO[C@H]1CN(C)C(=O)Cc1ccccc1,inactive
17,CC1(C)C(=O)C=CC2(C)C1C=CC1(C)C2CCC2(C)C(c3ccoc3)OC(=O)C3OC312 (stereo not given),active
18,Cc1ccc(S(=O)(=O)N(C)C[C@@H]2Oc3ccc(NC(=O)Nc4ccc(C(F)(F)F)cc4)cc3CC(=O)N([C@H](C)CO)C[C@@H]2C)cc1,active
19,COc1ccc2c3c(n(c2c1)C)[C@H](CO)N(C[C@]13CN(C1)S(=O)(=O)C)C(=O)CN(C)C,inactive
20,O=C(NCCCN1CCOCC1)[C@H]1[C@H](CO)[C@H]2Cn3c(cccc3=O)[C@@H]1N2C(=O)C1CCCC1,inactive
21,C[C@@H]1CN([C@@H](C)CO)C(=O)c2cc(NC(=O)Nc3ccc(F)cc3)ccc2O[C@@H](C)CCCCO[C@H]1CN(C)CC1CCCCC1,active
